Article PMC4336329 (PLoS ONE, 2015)
Among all 310,000 compounds or so, about 14,000 (4.5%) showed an effect of 50% or more. Effects have a minus sign here. The list comes from a sample in which strong results are over-represented; it also holds similar structures and randomly drawn compounds.

target: human ether-à-go-go-related gene (hERG) potassium channel (human, UniProt Q12809); experiment: primary screen, population patch clamp on CHO cells stably expressing hERG; higher = less effect of the substance
Sequence (Q12809 whole entry, looked up): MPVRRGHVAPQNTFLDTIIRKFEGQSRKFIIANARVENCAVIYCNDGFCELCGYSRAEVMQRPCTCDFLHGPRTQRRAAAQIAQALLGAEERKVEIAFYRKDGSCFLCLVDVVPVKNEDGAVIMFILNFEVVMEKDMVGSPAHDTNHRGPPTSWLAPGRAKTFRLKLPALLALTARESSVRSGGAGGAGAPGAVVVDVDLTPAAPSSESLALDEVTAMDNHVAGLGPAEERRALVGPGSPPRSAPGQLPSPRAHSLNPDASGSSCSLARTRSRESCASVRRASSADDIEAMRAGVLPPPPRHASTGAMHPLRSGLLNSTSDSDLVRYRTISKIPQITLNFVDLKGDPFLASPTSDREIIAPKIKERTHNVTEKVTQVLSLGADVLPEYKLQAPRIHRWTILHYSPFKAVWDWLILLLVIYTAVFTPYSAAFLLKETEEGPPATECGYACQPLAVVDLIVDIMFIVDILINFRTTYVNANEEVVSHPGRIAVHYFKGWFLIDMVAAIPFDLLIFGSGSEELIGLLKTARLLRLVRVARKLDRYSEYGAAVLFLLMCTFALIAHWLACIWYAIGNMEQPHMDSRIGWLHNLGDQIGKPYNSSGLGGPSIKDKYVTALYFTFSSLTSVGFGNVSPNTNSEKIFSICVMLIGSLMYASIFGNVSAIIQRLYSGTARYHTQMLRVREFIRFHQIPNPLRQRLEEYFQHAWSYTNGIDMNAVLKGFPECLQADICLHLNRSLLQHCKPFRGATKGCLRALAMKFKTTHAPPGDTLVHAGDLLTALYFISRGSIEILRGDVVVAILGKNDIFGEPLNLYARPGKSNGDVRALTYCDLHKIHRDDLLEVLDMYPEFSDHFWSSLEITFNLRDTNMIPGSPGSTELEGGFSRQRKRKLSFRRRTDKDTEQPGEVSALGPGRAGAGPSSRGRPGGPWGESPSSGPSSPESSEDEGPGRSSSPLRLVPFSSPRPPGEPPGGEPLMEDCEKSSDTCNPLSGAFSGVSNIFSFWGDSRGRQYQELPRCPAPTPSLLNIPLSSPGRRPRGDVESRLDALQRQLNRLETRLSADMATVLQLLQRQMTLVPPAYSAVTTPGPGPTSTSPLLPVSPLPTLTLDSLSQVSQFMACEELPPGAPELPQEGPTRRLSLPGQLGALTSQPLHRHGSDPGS
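Further: peak tail current of the secondary pulse compared with the same well before compound.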

Row | SMILES | hERG current change (%, negative = inhibition) at 10uM [%]
1 | CC(C(=O)c1ccc(-c2ccccc2)cc1)[n+]1ccccc1.[Br-] (stereo not drawn) | 2.72
2 | CC1(C)CC(O)C(C)(C)N1O (stereo not drawn) | 3.9
3 | CCN(CC)CCn1cnc2c1c(=O)n(CCOC(=O)c1cc(OC)c(OC)c(OC)c1)c(=O)n2C.Cl | -60.3
4 | Cc1occc1-c1nnc(SCc2cc(=O)n3cc(Br)ccc3n2)n1C | -47.7
5 | O=C(CNc1cccc([N+](=O)[O-])c1)N/N=C/c1ccc([N+](=O)[O-])o1 | -36
6 | CN(C)C(=O)CCC(=O)N(C)CC1CCCN(CCc2ccc(F)cc2)C1 (stereo not drawn) | -38.1
7 | COCCN(CC(=O)Nc1cccc(C)c1C)C(=O)c1cc(-c2cccs2)nn1-c1ccccc1 | 1.14
8 | CCN(CC)S(=O)(=O)c1cccc(C(=O)Nc2cccnc2)c1 | -17.7
9 | COCCn1c(SCC(=O)Nc2ccccc2OC)nc2ccccc2c1=O | -40.1
10 | Cc1ccc(NC(=O)c2ccc3nccnc3c2)c(C)c1 | -2.58
11 | O=C(CN1C(=O)c2ccccc2C1=O)NCCOc1ccccc1 | -2.09
12 | O=C(Nc1cccc([N+](=O)[O-])c1)c1ccc2c(c1)OCCO2 | 11.9
13 | CCOC(=O)c1c(NC(=S)Nc2ccccc2)sc2c1CCN(CCc1ccccc1)C2 | -64.1
14 | CCn1cc(C(=O)NCC(C)C)c(=O)c2cc(F)c(N3CCN(C(=O)c4ccco4)CC3)cc21 | -59.9
15 | C=CCn1cc(C(=O)NCCN(CC)CC)c(=O)c2cc(S(=O)(=O)N3CCCCCC3)ccc21 | -71.6
16 | CS(=O)(=O)c1ccc(C(=O)NCCN2C(=O)S/C(=C\c3cccnc3)C2=O)cc1[N+](=O)[O-] | 1.32
17 | O=C(c1ccco1)c1coc2c1cc(O)c1ccccc12 | 13.4
18 | O=C(CN1CCCC1)N1CCCc2c1c(=O)oc1ccc(OCc3ccccc3)cc21 | -65.6
19 | CCCNC(=O)CCc1c(C)nc2c(c(C)nn2-c2ccccc2)c1C | 0.304
20 | O=C(NC(=S)Nc1ccc2nc[nH]c2c1)c1ccccc1 | 12.4
21 | COCCn1c(SCC(=O)/C=C2\N(C)c3ccccc3C2(C)C)nnc1-c1ccncc1 | -37.4
22 | O=C(NCc1ccncc1)/C(=C\c1ccc(F)cc1)NC(=O)c1ccccc1 | -70.9
23 | CSc1ccc(C2NC(=O)c3ccccc3N2)cc1 (stereo not drawn) | 5.54

Row | SMILES | hERG current change (%, negative = inhibition) at 10uM [%]
24 | Cc1ccc(CN2CC(C(=O)N(Cc3nnc(-c4ccccc4Cl)o3)C3CC3)CC2=O)cc1 (stereo not drawn) | -45.2
25 | Cc1ccc(-n2ncc3c2CC(C)(C)CC3NC(=O)c2ccc[n+]([O-])c2)cc1 (stereo not drawn) | -1.89
26 | O=C(NCc1cccnc1)C1CCCCN1S(=O)(=O)c1ccc(F)cc1 (stereo not drawn) | -20.9
27 | C#CCOCCOCCOCCNc1nc(N2CCN(C(=O)[C@H]([C@@H](C)CC)n3cc([C@@H](N)CC(C)C)nn3)CC2)nc(N2CCN(C(=O)[C@H](CCCCN)n3cc([C@@H](N)CC(C)C)nn3)CC2)n1.Cl | -10.1
28 | Cl.OC(COc1ccc(Cl)cc1)CN1CCN(c2ccccc2)CC1 (stereo not drawn) | -29.7
29 | CSc1ccc(CN2CCC(C(=O)NCc3ccc(C)cc3)CC2)cc1.O=C(O)C(=O)O | -87.6
30 | CCN(CC)S(=O)(=O)c1cc(C(=O)Nc2cc(Cl)ccc2N2CCN(C)CC2)ccc1Cl | -53.5
31 | COCCCn1cnc2c(c1=O)c1nc3ccccc3nc1n2-c1ccc(C)cc1 | -37
32 | O=C(NCCS(=O)(=O)N1CCN(c2ccccc2)CC1)C1CC1 | 3.93
33 | CCn1nc(C(=O)Nc2cccc(S(=O)(=O)N3CCCC3)c2)c2ccccc2c1=O | -22.3
34 | CCN1/C(=C/c2ccc3ccc(C)cc3[n+]2CC)Sc2ccccc21.[I-] | -81.1
35 | CC(C)C(=O)N1CCN(c2ccccc2NC(=S)NC(=O)c2cccs2)CC1 | -2.66
36 | Cc1ccccc1-c1nc(CN2CCC(C(=O)NCCCN3CCCC(C)C3)CC2)c(C)o1 (stereo not drawn) | 28.6
37 | CCOC(=O)N1CCC(N2Cc3cccc(C(=O)Nc4cc(F)ccc4F)c3C2=O)CC1 | -23.1
38 | C=COCCn1c(-c2nonc2N)nc2ccccc21 | -3.07
39 | COc1ccc(Nc2nnc(-c3ccc(C(N)=O)cc3)c3ccccc23)cc1 | -33.9
40 | Cc1cc(C)c(NC(=O)CSc2nnc(CNC(=O)c3ccccc3F)o2)c(C)c1 | -6.38
41 | CN(C)C1(CNC(=O)C2CCN(S(=O)(=O)c3cc(Cl)ccc3Cl)CC2)CCCCC1 | -64.1
42 | COCCN(C(=O)CSc1nnc(C)n1-c1ccc(C)cc1)c1c(N)n(Cc2ccccc2)c(=O)[nH]c1=O | -2.83
43 | CN1CCc2c(OCC(=O)NC3CCCCC3)cccc2C1=O | 13.6
44 | O=C1C(=O)N(CCN2CCOCC2)C(c2ccncc2)/C1=C(/O)c1ccc2c(c1)OCO2 (stereo not drawn) | 8.87
45 | O=C(Nc1cccc(-c2cccc(Cl)c2)c1)C1CCN(Cc2ccon2)CC1 | -52.7
46 | Cc1ccc(C(NC(=O)c2ccccc2S(C)(=O)=O)c2ccccc2)cc1 (stereo not drawn) | -30.3

Row | SMILES | hERG current change (%, negative = inhibition) at 10uM [%]
47 | COc1ccc(S(=O)(=O)N2CCN(C(=O)c3c(C)nn(-c4ccccc4)c3Cl)CC2)cc1 | -19.4
48 | Cc1cccc(-c2nnn(Cc3nnc(NC(=O)c4ccccc4)s3)n2)c1 | 4.02
49 | OCCC1CN(Cc2cnc(N3CCCC3)s2)CCN1Cc1ccccc1 (stereo not drawn) | -0.21
50 | CN1CCN(C(CNS(=O)(=O)c2ccc(Cl)cc2)c2cccnc2)CC1 (stereo not drawn) | -55.6
51 | Cc1ccc(-n2nc3c(=O)n(CC(=O)NCCc4ccc(Cl)cc4)nc(C)c3c2C)cc1 | -10.2
52 | CC(C)CN1CCN(Cc2c(F)cccc2Cl)CC1CCO (stereo not drawn) | -10.4
53 | CC(Cc1cccs1)NC(=S)Nc1ccc(Cl)cc1 (stereo not drawn) | 14.6
54 | Cc1ccc(C(=O)N/N=C\c2ccc(-c3ccc(Cl)c(Cl)c3)o2)cn1 | -44.9
55 | COc1ccccc1N1CCN(C(=O)c2sc3ncn(CC(=O)N4CCC(C)CC4)c(=O)c3c2C)CC1 | -29.3
56 | Cc1nc2c(-c3ccc(F)cc3)c(C)nn2c(C)c1CCC(=O)N1CCOCC1 | -53.3
57 | CC1CCCCN1C(=O)CSc1nnc(-c2ccco2)n1C (stereo not drawn) | 4.88
58 | Fc1cccc(Nc2nc3ccccc3n3cnnc23)c1 | 4.55
59 | O=S(=O)(c1cccc(Br)c1)N1CCN(C(=S)NCC2CCCO2)CC1 (stereo not drawn) | 11.6
60 | O=C(CNC(=S)N(CCCN1CCOCC1)Cc1cccs1)NCc1ccc(Cl)cc1 | -67.7
61 | CCc1nc2cc(CC(=O)O)ccc2o1 | 8.35
62 | O=C(Cn1c2c(c(=O)n3ncnc13)CCC2)N/N=C/c1cccs1 | 0.665
63 | O=C(CCCOc1ccc(Cl)cc1Cl)N/N=C/c1cccc([N+](=O)[O-])c1 | 9.56
64 | O=C(Cc1ccc([N+](=O)[O-])cc1)c1ccc(O)cc1O | -40.4
65 | CCOc1ccc2nc(C)cc(Nc3ccc(N4CCOCC4)cc3)c2c1.Cl | -73
66 | Cn1c(N2CCN(S(=O)(=O)c3ccc(Cl)cc3)CC2)nc2ccccc21 | -34
67 | c1ccc(N2CCN(Cc3ccc4c(c3)OCO4)CC2)nc1 | -8.79
68 | CCCCN(Cc1ccccc1)C(=O)CCN1C(=O)C2C3C=CC(C3)C2C1=O (stereo not drawn) | 1.48
69 | O=C(Cn1cnc2ccccc2c1=O)NCCC(=O)Nc1ccc2c(c1)OCO2 | 16.4

Row | SMILES | hERG current change (%, negative = inhibition) at 10uM [%]
70 | CCC(=O)Nc1cccc(NC(=O)c2ccc(C)cc2Cl)c1 | 34.5
71 | COc1ccccc1CN1C[C@@H]2C[C@@H](c3cccc(C)c3)N3CCC[C@@]23C1=O | -37
72 | Cn1c(=O)c2c(SCc3cccc(C(F)(F)F)c3)nc(-c3ccco3)nc2n(C)c1=O | -3.88
73 | Cc1ccc2nc(SCC(=O)Nc3cccc([N+](=O)[O-])c3)[nH]c2c1 | -11.7
74 | COc1ccccc1NC(=O)CSc1nnc(C)n1CCc1ccccc1 | -14.3
75 | CC(Cc1cnccn1)NCc1c(C(=O)N2CCCCCCC2)nc2ccc(Cl)cn12 (stereo not drawn) | -12.8
76 | CC1CC(C)CN(CCCNC(=O)Cn2cccc2C(=O)c2ccccc2)C1 (stereo not drawn) | -63.1
77 | O=C(O)c1cc(-c2ccccc2)nn1CC1CC(c2cccnc2)=NO1 (stereo not drawn) | 6.86
78 | Cc1ccccc1S(=O)(=O)Cc1ccc(C(=O)NCCCN2CCC(C)CC2)o1 | -36.2
79 | O=c1cc(CN2CCN(C/C=C/c3ccccc3)CC2)c2cc(O)c(-c3ccccc3)cc2o1 | 11.6
80 | O=c1c2ccccc2nc2c3ccccc3c(NCCN3CCOCC3)nn12 | -72.2
81 | O=C(NCCc1ccccc1)c1ccccc1F | 24.5
82 | CCOc1ccc(NC(=O)CN2CC(c3ccccc3)CC2=O)cc1 (stereo not drawn) | -19.9
83 | CCCCNC(=O)[C@H](CSCc1ccccc1)N1Cc2ccccc2C1=O | -68.5
84 | O=C(Nc1ccccc1)c1ccc(NCCN2C(=O)CCC2=O)c([N+](=O)[O-])c1 | 10.9
85 | COc1ccc(C(=O)N2CCN(Cc3cc(OC)c(O)c(OC)c3)CC2)cc1OC.O=C(O)C(=O)O | 8.89
86 | CCOC(=O)C1CCN(Cc2ccccc2C)CC1 | 0.665
87 | N#Cc1nc(COc2cccc(Cl)c2)oc1N1CCCC1 | -47.5
88 | COc1ccc(C2=NOC(Cn3nc(C(=O)NCc4ccc5c(c4)OCO5)cc3-c3ccccc3)C2)cc1 (stereo not drawn) | -17.4
89 | OC1(c2ccccc2F)CCN(Cc2nnnn2Cc2ccc(F)cc2)CC1 | 8.52
90 | OCCC1CN(Cc2nc3ccccc3s2)CCN1C1CCCC1 (stereo not drawn) | -48.9
